Results on 3 compounds are retold here after ChEMBL document CHEMBL1961873, “Compounds: GSK PKIS; Assays: Nanosyn kinase panel” (2012).

Assay [1] concerns the target T1, Serine/threonine-protein kinase D2 (Homo sapiens) (UniProt Q9BZL6).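 Also: mean value of PRKD2 inhibition, from the GSK PKIS screening panel.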
T1 sequence (whole entry): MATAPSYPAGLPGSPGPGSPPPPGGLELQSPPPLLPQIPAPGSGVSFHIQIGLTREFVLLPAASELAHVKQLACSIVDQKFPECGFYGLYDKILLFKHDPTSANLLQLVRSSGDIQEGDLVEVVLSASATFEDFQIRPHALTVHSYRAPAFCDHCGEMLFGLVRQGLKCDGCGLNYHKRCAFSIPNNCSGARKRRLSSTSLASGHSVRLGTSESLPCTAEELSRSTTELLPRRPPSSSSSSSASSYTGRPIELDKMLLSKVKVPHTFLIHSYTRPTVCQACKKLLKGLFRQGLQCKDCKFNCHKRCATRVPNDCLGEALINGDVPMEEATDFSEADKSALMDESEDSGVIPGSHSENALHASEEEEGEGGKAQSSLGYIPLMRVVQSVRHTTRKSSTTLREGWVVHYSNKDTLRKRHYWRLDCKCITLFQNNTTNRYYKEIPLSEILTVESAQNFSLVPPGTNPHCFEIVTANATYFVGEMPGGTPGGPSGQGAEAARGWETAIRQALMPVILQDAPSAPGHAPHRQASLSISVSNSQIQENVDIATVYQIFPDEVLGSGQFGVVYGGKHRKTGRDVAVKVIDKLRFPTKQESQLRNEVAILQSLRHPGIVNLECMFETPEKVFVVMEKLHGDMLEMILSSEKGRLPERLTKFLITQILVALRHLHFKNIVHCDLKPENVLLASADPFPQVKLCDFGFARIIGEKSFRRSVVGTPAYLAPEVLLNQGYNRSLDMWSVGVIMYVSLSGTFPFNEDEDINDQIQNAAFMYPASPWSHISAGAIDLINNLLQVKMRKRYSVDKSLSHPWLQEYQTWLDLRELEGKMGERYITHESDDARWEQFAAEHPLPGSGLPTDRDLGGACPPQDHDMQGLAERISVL
To be noted: at 1 µM.

Assay [2] addresses T2, Serine/threonine-protein kinase D3 (Homo sapiens) (UniProt O94806).
T2 sequence (whole entry): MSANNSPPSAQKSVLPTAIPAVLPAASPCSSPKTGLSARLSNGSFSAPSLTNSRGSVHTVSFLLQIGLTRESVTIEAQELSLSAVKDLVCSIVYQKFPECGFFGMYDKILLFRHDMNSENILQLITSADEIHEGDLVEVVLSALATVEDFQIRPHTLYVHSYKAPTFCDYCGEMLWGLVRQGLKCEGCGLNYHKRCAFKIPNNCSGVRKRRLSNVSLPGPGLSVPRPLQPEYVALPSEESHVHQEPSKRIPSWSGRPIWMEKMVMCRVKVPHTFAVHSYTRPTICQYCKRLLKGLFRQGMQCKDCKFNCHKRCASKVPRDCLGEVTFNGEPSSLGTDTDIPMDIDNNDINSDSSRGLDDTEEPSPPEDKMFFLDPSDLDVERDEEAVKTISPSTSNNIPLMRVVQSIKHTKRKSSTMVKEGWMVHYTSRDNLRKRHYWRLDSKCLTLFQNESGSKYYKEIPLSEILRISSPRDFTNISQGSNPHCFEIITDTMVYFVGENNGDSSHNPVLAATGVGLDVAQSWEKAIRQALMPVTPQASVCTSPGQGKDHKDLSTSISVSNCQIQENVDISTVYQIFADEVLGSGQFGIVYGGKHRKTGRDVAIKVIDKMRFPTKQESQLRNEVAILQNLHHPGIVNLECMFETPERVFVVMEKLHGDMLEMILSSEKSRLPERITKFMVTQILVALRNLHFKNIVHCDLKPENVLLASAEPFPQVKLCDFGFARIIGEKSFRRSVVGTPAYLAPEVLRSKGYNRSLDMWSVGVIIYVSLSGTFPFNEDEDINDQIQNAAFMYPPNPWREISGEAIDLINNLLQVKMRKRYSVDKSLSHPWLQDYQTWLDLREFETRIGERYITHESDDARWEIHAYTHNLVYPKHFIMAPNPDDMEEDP
To be noted: at 0.1 µM.

For assay [3], the target named is T2, Serine/threonine-protein kinase D3 (Homo sapiens). As to conditions: at 1 µM.
The target in assay [4] is T3, cGMP-dependent protein kinase 1 (Homo sapiens) (UniProt Q13976).
T3 sequence (whole entry): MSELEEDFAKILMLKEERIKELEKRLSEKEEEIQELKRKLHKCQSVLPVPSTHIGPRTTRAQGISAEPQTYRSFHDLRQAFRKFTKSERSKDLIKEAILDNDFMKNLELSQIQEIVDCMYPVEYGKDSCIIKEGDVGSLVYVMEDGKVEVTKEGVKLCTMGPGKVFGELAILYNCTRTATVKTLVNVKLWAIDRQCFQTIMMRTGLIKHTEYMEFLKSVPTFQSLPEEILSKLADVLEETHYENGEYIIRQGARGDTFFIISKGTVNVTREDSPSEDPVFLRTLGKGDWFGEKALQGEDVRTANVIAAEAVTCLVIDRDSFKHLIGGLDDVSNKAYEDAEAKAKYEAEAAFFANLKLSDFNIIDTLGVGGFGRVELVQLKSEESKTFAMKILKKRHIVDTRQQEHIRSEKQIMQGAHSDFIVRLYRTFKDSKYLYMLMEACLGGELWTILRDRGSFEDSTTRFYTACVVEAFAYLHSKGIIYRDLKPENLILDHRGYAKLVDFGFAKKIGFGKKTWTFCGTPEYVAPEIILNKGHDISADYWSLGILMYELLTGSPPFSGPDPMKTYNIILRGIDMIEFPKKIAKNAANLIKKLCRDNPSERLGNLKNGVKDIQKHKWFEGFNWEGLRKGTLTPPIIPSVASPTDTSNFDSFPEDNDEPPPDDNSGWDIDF
As to conditions: at 0.1 µM.

The target in assay [5] is T3, cGMP-dependent protein kinase 1 (Homo sapiens). As to conditions: at 1 µM.
Assay [6] concerns the target T4, cGMP-dependent protein kinase 2 (Homo sapiens) (UniProt Q13237).
T4 sequence (whole entry): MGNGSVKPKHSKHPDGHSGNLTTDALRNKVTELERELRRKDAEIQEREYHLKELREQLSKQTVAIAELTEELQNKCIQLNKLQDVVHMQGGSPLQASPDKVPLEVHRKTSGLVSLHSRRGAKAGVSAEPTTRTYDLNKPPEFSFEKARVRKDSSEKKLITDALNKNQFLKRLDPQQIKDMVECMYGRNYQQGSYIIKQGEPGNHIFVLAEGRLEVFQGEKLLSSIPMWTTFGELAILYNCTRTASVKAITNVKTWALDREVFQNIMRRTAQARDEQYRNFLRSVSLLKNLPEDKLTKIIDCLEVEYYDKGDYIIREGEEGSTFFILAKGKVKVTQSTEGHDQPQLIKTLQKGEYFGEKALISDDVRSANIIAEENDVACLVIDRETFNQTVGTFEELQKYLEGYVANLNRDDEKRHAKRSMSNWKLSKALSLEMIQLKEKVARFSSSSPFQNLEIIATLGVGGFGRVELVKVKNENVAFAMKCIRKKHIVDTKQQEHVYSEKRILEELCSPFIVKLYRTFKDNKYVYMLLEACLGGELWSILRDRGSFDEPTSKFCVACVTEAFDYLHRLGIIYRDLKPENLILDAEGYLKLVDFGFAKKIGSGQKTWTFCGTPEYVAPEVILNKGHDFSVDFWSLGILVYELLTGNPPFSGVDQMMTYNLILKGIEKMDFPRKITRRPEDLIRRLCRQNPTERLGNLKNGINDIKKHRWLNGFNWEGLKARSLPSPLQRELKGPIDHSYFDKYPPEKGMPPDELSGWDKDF
As to conditions: at 0.1 µM.

The target of assay [7] is T4, cGMP-dependent protein kinase 2 (Homo sapiens). To be noted: at 1 µM.
For assay [8], the target named is T5, cAMP-dependent protein kinase catalytic subunit PRKX (Homo sapiens) (UniProt P51817).
T5 sequence (whole entry): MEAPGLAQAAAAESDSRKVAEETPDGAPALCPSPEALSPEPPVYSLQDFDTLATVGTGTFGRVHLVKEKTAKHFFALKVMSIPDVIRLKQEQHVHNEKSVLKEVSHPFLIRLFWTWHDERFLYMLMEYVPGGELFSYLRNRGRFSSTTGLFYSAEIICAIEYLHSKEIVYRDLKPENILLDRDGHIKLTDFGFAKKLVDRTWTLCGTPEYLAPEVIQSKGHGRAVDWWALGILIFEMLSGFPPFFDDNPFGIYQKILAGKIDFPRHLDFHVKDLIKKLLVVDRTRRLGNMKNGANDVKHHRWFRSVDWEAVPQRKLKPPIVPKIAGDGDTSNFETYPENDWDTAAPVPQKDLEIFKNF
As to conditions: at 0.1 µM.

Assay [9] concerns the target T5, cAMP-dependent protein kinase catalytic subunit PRKX (Homo sapiens). As to conditions: at 1 µM.
The target in assay [10] is Rho-associated protein kinase 1 (Homo sapiens) (UniProt Q13464). As to conditions: at 0.1 µM.
Sequence of Rho-associated protein kinase 1 (Homo sapiens) (Q13464 2-1354 limits assumed): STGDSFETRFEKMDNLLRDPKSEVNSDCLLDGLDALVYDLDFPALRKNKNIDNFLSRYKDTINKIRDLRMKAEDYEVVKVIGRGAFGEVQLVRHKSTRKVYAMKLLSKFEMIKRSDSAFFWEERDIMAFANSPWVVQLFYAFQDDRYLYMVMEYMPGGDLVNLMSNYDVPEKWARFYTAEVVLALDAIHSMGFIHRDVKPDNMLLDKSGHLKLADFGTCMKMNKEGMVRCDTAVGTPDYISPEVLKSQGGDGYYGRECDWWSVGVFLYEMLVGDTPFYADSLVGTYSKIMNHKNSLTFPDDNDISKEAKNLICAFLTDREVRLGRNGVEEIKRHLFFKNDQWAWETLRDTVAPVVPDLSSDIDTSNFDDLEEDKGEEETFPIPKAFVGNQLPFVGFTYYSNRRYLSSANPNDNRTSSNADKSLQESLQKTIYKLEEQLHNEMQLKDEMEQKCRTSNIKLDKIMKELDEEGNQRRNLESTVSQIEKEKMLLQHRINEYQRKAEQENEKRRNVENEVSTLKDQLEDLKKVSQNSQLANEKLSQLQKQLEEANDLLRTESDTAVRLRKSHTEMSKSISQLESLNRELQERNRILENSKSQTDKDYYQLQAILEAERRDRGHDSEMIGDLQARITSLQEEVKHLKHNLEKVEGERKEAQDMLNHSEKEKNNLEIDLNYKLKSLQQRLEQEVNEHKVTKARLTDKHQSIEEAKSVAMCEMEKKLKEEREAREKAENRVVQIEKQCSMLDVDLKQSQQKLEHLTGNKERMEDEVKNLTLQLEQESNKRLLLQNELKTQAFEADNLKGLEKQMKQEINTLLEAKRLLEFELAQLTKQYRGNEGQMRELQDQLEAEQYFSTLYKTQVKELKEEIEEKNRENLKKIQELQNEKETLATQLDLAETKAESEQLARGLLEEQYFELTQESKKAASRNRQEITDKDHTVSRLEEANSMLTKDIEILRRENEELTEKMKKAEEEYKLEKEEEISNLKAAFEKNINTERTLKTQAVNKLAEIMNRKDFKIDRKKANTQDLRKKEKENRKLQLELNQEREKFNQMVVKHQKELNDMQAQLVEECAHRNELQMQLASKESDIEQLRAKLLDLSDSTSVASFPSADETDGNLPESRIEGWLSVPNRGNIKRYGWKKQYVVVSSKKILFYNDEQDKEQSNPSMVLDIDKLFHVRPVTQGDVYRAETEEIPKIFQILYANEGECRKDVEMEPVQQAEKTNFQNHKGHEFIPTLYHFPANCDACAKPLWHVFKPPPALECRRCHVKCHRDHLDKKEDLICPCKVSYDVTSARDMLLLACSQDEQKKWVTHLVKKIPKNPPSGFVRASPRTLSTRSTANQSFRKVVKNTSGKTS
Assay [11] shares this target. To be noted: at 1 µM.
Assay [12] addresses Rho-associated protein kinase 2 (Homo sapiens) (UniProt O75116). As to conditions: at 0.1 µM.
Assay [13] has the same target. To be noted: at 1 µM.
Assay [14] has as its target Ribosomal protein S6 kinase alpha-1 (Homo sapiens) (UniProt Q15418). To be noted: at 0.1 µM.
For assay [15] the target is unchanged. As to conditions: at 1 µM.
Assay [16] has as its target Ribosomal protein S6 kinase alpha-3 (Homo sapiens) (UniProt P51812). As to conditions: at 0.1 µM.
The target is the same in assay [17]. To be noted: at 1 µM.
The target of assay [18] is Ribosomal protein S6 kinase alpha-2 (Homo sapiens) (UniProt Q15349). To be noted: at 0.1 µM.
Sequence of Ribosomal protein S6 kinase alpha-2 (Homo sapiens) (Q15349 whole entry): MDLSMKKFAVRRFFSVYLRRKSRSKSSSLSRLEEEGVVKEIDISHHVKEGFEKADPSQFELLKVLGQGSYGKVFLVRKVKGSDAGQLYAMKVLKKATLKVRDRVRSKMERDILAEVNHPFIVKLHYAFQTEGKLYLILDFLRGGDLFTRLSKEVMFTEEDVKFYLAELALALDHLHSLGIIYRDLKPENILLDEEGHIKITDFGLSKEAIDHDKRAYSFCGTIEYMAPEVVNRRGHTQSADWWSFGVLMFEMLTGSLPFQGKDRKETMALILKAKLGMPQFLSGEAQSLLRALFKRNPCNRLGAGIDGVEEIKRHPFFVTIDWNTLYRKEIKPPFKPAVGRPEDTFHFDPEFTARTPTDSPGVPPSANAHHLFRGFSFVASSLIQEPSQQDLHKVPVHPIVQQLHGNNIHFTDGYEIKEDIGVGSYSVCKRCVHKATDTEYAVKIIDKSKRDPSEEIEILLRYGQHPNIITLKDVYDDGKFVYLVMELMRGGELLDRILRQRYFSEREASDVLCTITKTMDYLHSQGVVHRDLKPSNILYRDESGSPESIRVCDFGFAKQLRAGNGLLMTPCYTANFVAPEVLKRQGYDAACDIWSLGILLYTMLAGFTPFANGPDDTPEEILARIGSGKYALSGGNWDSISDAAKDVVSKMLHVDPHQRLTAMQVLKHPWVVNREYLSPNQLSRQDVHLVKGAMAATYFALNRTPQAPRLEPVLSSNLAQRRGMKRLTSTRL
Assay [19] shares this target. To be noted: at 1 µM.
The target in assay [20] is Ribosomal protein S6 kinase alpha-6 (Homo sapiens) (UniProt Q9UK32). To be noted: at 0.1 µM.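 Also: reported value is the mean inhibition of RSK4, from the GSK PKIS kinase inhibitor screen.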
Sequence of Ribosomal protein S6 kinase alpha-6 (Homo sapiens) (Q9UK32 whole entry): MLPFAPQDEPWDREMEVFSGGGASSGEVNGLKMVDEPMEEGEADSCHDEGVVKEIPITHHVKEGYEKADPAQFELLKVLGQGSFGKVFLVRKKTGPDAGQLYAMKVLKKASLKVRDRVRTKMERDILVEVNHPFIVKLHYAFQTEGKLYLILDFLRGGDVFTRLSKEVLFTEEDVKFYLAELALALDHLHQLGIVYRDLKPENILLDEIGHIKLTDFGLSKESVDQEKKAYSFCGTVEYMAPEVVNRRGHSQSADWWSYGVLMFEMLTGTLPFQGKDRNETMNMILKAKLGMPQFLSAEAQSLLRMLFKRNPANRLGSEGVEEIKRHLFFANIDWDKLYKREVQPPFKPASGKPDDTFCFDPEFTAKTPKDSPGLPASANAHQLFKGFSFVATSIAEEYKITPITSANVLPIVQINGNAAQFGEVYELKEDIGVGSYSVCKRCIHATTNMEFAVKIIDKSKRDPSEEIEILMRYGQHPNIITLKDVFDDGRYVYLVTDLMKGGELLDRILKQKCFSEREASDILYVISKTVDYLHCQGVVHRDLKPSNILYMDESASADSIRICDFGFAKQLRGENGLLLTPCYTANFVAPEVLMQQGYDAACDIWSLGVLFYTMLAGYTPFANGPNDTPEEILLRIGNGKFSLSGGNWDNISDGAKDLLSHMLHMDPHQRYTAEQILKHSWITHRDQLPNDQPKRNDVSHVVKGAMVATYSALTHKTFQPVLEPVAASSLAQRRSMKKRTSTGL

Sequence of Ribosomal protein S6 kinase alpha-1 (Homo sapiens) (Q15418 whole entry): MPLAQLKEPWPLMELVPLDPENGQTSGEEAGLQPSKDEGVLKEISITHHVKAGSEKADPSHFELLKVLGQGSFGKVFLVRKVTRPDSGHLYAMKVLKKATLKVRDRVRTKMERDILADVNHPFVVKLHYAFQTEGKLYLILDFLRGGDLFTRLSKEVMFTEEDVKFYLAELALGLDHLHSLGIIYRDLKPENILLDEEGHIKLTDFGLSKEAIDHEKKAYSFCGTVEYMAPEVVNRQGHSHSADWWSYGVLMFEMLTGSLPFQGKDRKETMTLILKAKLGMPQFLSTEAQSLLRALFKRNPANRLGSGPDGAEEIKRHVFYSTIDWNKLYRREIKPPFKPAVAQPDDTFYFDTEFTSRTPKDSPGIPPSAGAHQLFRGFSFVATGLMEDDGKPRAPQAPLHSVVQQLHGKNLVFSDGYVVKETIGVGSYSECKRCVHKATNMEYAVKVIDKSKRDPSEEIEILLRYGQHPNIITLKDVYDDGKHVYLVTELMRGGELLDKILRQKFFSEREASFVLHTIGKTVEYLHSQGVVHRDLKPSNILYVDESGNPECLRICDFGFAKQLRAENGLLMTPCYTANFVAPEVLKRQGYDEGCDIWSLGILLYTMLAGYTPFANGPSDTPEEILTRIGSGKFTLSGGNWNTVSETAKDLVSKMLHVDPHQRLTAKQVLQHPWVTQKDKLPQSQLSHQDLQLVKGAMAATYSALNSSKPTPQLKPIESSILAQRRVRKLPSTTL
Sequence of Rho-associated protein kinase 2 (Homo sapiens) (O75116 whole entry, looked up): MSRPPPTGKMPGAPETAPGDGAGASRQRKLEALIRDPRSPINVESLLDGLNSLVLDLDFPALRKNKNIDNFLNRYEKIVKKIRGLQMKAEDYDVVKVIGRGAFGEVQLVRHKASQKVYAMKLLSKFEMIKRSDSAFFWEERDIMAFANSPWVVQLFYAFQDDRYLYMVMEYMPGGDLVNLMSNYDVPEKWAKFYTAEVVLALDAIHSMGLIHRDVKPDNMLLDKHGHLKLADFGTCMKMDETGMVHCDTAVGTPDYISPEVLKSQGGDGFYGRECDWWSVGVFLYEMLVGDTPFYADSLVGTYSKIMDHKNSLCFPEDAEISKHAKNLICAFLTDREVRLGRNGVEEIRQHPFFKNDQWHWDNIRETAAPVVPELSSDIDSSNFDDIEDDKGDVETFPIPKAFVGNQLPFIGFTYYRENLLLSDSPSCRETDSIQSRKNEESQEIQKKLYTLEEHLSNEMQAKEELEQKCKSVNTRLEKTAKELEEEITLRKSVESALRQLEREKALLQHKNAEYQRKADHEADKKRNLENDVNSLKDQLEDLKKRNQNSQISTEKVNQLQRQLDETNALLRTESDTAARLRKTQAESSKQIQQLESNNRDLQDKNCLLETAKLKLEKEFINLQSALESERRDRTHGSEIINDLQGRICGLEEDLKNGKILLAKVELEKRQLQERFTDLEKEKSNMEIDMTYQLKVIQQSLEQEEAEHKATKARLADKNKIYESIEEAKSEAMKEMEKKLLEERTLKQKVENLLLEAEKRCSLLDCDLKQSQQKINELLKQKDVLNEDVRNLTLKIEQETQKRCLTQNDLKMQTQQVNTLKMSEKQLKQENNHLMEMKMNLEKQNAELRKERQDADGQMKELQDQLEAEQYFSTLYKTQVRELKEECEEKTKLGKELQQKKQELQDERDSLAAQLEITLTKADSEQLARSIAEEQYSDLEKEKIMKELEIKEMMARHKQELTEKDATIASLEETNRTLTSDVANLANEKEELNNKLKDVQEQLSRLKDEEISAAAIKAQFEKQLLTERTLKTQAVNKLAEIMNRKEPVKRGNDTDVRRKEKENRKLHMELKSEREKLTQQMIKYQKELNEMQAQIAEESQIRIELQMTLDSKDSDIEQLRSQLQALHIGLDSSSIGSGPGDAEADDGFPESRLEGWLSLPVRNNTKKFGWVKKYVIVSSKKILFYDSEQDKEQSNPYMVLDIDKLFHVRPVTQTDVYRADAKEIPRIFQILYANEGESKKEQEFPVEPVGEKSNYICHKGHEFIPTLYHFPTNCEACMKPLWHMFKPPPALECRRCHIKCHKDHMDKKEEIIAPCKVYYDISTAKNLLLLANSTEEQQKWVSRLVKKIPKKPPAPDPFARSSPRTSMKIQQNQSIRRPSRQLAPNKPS

For `COC(=O)Nc1nc2cc(Oc3ccc(NC(=O)Nc4cccc(C(=O)O)c4)cc3)ccc2[nH]1`, the inhibition is -1.55% in [1]; -2.32% in assay [2]; -3.85% in [3]; -0.28% in assay [4]; 2.77% in assay [5]; 1.1% in [6]. For the same compound, the inhibition in [7] came to 0.86%; in assay [8] it was 0.76%; in assay [9] it was 1.8%; in assay [10] it was 0.24%; in assay [11], 1.55%; in assay [12] it was 2.14%. Also, the inhibition is 5.7% in [13]; 1.21% in [14]; 2.55% in assay [15]; 1.11% in [16]; 1.31% in [17]; 0.86% in assay [18]. The results for the inhibition in [19] and in assay [20] were 2% and 0.08%, respectively.

As for `CS(=O)(=O)CCNCc1ccc(-c2ccc3ncnc(Nc4ccc(OCc5ccccc5)c(Cl)c4)c3c2)o1`, the inhibition was -0.61% in [1]; -0.81% in [2]; -0.48% in assay [3]; 1.06% in assay [4]; 2% in assay [5]; 0.55% in assay [6]. Also, the inhibition in assay [7] was 1.26%; in [8] it was 0.78%; in [9], 0.52%; in [10], 1.32%; in [11], 3.86%; in assay [12] it was 1.28%. In addition, the inhibition in [13] is 5.61%; in assay [14] it was 0.36%; in assay [15], 2.7%; in assay [16], -1.21%; in assay [17], 1.51%; in assay [18] it was 1.08%. Moreover, the inhibition in assay [19] is 2.7%; in assay [20], -0.67%.

Turning to `CC(C)=Cc1cccc2c1/C(=N/Nc1ccc(S(N)(=O)=O)cc1)C(=O)N2`, the inhibition came out at 12.2% in assay [1]; 1.39% in assay [2]; 8.68% in assay [3]; 1.14% in assay [4]; 4.69% in [5]; 1.13% in assay [6]. For the same compound, the inhibition in assay [7] worked out at 7.29%; in assay [8], 1.11%; in assay [9], 1.36%; in assay [10], 1.3%; in assay [11], 10.1%; in assay [12] it was 3.96%. Moreover, the inhibition amounted to 20.5% in assay [13]; 2.45% in assay [14]; 12.4% in [15]; 1.53% in assay [16]; 8.42% in assay [17]; 2.5% in [18]. The inhibition in assay [19] is 16.4%; in assay [20], 1.61%.

By inhibition is commonly meant the drop in the measured response relative to a control, in per cent.
